# For some of these results: Entries with a potency or affinity are not part of this list.
# Key:
# Design in all cases: scale not given: direction of the effect not stated beside the values
# [1] = biological target: Protein translocase subunit SecA (Escherichia coli (strain K12)) (UniProt P10408); assay: Assay to Identify E. coli SecA ATPase Inhibitors; format: functional; conditions: 30 µM
# [2] = biological target: T1, Ubiquitin-activating enzyme e1, putative (Leishmania donovani (strain BPK282A1)) (UniProt E9BSI1); assay: Leishmania donovani Ubiquitin Activating Enzyme (LdE1); format: functional; conditions: 30 µM
# T1 sequence (whole entry): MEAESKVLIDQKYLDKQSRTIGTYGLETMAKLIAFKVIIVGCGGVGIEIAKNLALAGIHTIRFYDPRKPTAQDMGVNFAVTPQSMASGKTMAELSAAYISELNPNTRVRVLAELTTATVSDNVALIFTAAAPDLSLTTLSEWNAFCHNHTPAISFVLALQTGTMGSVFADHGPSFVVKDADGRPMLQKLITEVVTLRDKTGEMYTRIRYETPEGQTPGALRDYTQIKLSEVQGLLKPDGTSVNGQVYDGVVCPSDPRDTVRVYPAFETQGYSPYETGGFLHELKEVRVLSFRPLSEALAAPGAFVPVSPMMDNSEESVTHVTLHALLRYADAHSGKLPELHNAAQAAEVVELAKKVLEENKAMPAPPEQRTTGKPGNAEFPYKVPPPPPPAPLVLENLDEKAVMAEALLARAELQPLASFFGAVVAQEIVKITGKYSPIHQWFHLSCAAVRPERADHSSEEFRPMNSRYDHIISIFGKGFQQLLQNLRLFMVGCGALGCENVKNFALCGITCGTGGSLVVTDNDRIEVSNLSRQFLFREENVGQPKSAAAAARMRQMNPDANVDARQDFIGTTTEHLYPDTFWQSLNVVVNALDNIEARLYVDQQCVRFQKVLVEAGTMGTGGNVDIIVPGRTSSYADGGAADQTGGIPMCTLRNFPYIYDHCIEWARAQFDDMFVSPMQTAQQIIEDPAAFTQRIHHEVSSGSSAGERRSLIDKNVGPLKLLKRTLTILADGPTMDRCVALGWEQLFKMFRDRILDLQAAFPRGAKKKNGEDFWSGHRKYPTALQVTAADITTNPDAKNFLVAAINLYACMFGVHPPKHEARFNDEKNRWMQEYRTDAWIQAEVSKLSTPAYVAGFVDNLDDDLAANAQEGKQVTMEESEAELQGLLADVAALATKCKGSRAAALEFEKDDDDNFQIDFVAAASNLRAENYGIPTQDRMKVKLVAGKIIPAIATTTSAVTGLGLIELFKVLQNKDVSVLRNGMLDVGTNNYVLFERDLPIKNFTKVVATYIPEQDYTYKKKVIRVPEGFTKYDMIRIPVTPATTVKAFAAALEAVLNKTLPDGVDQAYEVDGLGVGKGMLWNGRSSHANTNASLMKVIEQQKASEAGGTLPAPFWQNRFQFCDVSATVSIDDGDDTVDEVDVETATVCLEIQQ
# [3] = biological target: AMP-activated protein kinase, AMPK (Homo sapiens) (UniProt P54646+O43741+P54619+Q9UGJ0+Q9Y478+Q13131+Q9UGI9); assay: AMP-dependent Kinase enzyme assay. An in vitro enzyme assay that detects ADP turnover that is directly proportional to AMPK activity. This uses naive AMPK that is activated during the assay with MK-8722; format: functional; conditions: 30 µM
# [4] = biological target: Sialic acid-binding Ig-like lectin 9 (Homo sapiens) (UniProt Q9Y336); assay: Hs-Siglec9 ALPHAscreen SOP 20170721; conditions: 10 µM
# Sequence of Sialic acid-binding Ig-like lectin 9 (Homo sapiens) (Q9Y336 whole entry): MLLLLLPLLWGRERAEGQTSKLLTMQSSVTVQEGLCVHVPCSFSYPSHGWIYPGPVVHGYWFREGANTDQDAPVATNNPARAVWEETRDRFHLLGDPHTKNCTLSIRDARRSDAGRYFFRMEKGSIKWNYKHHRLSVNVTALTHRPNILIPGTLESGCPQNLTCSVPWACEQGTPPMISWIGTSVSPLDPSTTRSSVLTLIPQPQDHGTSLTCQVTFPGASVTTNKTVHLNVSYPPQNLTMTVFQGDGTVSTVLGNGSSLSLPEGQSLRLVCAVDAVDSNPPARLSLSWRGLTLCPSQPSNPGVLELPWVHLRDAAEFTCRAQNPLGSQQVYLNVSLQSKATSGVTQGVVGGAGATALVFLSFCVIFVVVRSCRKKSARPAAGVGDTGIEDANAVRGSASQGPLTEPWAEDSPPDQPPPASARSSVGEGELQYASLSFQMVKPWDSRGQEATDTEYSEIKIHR
# Trypanosoma cruzi = assay: Trypanosoma cruzi phosphomannomutase and mannose-1-phosphate guanylyltransferase assay; format: functional; conditions: 10 µM
# [5] = biological target: T2, Arginase-2, mitochondrial (Homo sapiens) (UniProt P78540); assay: in vitro enzyme assay to detect the production of urea directly proportional to the activity of Arginase II; format: functional; conditions: 33.3 µM; note: in the data most compounds retested in dose-response had high values
# T2 sequence (whole entry): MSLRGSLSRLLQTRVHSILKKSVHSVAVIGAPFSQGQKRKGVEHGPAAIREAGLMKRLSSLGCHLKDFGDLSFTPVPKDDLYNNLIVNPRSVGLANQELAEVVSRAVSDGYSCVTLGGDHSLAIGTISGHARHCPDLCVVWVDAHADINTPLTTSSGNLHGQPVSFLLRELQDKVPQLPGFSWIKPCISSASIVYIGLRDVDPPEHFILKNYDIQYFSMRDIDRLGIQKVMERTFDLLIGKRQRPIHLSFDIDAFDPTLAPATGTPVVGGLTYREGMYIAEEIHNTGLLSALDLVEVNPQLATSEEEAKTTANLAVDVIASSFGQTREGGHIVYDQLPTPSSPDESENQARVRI
# [6] = biological target: T3, Proteasome subunit beta (Trypanosoma cruzi) (UniProt O96673); assay: Trypanosoma cruzi proteasome chymotrypsin-like activity (TcProtChymo) assay.; note: in the data most compounds retested in dose-response had high values; format: functional; conditions: 9.37 µM
# T3 sequence (whole entry): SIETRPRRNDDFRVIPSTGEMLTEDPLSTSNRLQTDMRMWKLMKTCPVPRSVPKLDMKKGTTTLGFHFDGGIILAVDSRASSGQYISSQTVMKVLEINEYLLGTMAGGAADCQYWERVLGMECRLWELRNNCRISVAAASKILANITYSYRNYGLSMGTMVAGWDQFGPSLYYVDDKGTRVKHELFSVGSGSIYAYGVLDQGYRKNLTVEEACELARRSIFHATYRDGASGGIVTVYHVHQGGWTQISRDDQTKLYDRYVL
# Homo sapiens = species on record: Homo sapiens; assay: To identify inhibition of the IFN signalling (Jak-Stat) pathway via expression of an eGFP reporter gene under the control of an IFN-stimulated response element (ISRE) containing MxA promoter.; format: functional; conditions: 30 µM
# [7] = biological target: T4, Tyrosyl-tRNA synthetase, putative (Trypanosoma cruzi (strain CL Brener)) (UniProt Q4DSP6); assay: Trypanosoma cruzi tyrosyl tRNA synthetase (TcYRS) _High Tyrosine SOP; format: functional; conditions: 30 µM; note: in the data most compounds retested in dose-response had high values
# T4 sequence (whole entry): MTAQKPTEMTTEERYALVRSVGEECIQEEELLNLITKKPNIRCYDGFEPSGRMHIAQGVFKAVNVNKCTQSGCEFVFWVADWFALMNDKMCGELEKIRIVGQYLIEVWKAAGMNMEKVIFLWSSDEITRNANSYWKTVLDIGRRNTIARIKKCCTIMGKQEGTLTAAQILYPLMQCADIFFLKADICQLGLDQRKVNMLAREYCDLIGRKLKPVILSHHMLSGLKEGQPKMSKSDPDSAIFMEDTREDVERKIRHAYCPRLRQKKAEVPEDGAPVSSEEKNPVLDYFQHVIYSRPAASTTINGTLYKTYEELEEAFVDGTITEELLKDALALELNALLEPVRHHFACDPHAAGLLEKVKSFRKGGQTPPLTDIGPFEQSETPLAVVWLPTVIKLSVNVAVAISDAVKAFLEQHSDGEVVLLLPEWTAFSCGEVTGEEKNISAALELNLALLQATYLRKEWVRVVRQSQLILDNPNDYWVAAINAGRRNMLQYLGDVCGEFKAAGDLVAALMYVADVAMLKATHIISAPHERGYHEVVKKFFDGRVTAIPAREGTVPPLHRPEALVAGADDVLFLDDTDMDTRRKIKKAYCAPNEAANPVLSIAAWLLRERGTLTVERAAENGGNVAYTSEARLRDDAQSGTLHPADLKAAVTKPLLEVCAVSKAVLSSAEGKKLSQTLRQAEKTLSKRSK
# [8] = biological target: T4, Tyrosyl-tRNA synthetase, putative (Trypanosoma cruzi (strain CL Brener)); assay: Trypanosoma cruzi tyrosyl tRNA synthetase (TcYRS) SOP; format: functional; conditions: 30 µM
# [9] = biological target: Chromo domain-containing protein 1 (Saccharomyces cerevisiae (strain ATCC 204508 / S288c) (Baker's yeast)) (UniProt P32657); assay: ScCHD-1 Enzyme Inhibition Assay; format: functional; conditions: 30 µM; note: in the data most compounds retested in dose-response had high values
# Sequence of Chromo domain-containing protein 1 (Saccharomyces cerevisiae (strain ATCC 204508 / S288c) (Baker's yeast)) (P32657 whole entry, the tested form may be a part): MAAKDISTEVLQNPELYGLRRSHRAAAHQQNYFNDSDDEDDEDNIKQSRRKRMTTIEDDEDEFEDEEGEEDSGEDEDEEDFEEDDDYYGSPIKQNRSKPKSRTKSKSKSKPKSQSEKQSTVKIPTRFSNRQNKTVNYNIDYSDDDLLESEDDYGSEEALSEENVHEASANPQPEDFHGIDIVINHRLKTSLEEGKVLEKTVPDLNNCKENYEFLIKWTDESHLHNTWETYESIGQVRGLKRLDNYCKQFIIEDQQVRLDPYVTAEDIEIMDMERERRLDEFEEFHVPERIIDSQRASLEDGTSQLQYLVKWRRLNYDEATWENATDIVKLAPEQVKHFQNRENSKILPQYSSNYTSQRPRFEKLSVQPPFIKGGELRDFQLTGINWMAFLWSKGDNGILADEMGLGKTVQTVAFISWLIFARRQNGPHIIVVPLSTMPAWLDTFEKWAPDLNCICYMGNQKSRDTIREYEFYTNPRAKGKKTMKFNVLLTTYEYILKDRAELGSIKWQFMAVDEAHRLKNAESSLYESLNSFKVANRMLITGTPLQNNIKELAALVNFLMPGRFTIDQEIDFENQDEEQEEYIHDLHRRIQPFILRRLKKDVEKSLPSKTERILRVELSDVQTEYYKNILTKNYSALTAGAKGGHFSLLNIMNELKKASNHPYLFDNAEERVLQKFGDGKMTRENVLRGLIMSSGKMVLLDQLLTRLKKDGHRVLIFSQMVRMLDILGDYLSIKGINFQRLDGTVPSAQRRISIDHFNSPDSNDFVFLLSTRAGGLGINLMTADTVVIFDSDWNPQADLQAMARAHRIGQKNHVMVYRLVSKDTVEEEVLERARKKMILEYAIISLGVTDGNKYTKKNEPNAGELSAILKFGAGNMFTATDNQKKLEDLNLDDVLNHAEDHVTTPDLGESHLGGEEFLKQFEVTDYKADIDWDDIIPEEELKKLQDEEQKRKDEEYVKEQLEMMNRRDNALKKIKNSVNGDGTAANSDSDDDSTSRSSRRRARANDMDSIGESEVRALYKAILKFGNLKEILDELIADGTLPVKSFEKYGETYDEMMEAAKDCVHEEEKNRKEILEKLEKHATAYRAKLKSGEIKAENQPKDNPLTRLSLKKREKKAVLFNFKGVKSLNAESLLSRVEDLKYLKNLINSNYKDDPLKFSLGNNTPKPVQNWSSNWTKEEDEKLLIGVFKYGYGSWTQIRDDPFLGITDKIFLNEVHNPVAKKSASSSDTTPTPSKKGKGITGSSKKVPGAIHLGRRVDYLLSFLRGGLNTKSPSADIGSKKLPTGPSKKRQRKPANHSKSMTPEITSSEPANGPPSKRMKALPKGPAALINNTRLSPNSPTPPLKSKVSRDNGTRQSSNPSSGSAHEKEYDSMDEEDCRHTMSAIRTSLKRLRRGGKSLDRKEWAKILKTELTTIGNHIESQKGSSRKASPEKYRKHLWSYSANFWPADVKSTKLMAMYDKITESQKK
# Sequence of Protein translocase subunit SecA (Escherichia coli (strain K12)) (P10408 whole entry): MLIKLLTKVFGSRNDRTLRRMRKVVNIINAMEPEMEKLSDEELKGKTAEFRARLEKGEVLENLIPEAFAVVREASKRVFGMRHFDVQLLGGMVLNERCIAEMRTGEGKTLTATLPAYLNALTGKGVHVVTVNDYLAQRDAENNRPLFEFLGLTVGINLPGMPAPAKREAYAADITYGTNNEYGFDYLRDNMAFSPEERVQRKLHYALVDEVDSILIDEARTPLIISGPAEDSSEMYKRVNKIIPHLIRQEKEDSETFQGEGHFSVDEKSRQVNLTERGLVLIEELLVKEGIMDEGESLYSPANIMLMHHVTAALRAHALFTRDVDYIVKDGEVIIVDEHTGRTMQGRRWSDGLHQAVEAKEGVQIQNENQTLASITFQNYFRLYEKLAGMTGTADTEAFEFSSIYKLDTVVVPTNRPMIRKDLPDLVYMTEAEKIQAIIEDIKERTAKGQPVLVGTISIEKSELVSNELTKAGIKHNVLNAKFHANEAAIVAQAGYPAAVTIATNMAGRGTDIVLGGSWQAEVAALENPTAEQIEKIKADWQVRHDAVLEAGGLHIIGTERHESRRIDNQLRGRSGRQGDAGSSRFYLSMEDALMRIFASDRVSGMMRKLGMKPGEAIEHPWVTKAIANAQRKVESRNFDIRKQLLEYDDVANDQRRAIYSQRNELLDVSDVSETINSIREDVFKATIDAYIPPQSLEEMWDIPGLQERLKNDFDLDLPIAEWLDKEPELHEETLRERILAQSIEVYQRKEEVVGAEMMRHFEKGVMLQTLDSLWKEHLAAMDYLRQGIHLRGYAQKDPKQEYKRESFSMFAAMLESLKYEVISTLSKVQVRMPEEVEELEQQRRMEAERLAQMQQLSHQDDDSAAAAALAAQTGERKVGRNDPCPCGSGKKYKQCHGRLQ
smiles,measurement,setting,value
CC(C)(O)C1CCN(C(=O)Nc2nc(-c3ccccc3)ns2)CC1,Percent Effect,[1],-2.39%
same,Percent Effect,[2],2.7%
same,Percent Effect,[3],-2.64%
same,Percent Effect,[4],7.48%
same,Percent Effect,Trypanosoma cruzi,2.25%
same,Percent Effect,[5],18.6%
same,Percent Effect,[6],18.8%
same,Percent Effect,Homo sapiens,55.5%
same,Percent Effect,[7],1.07%
same,Percent Effect,[8],3.7%
same,Percent Effect,[9],-3.52%
Cc1[nH]ccc1C(=O)Nc1cccc(CN2CCC(CO)CC2)c1,Percent Effect,[1],-3.65%
same,Percent Effect,[2],23.7%
same,Percent Effect,[3],-7.05%
same,Percent Effect,[4],-13.3%
same,Percent Effect,Trypanosoma cruzi,0.876%
same,Percent Effect,[5],-17.8%
same,Percent Effect,[6],8.34%
same,Percent Effect,Homo sapiens,30.6%
same,Percent Effect,[7],3.19%
same,Percent Effect,[8],13%
same,Percent Effect,[9],-9.32%
Cc1nc(CNC(=O)Cn2nc(-c3ccc(F)cc3)oc2=O)cs1,Percent Effect,[1],-2.4%
same,Percent Effect,[2],15.8%
same,Percent Effect,[3],10.4%
same,Percent Effect,[4],6.52%
same,Percent Effect,Trypanosoma cruzi,-1.32%
same,Percent Effect,[5],-4.21%
same,Percent Effect,[6],3.17%
same,Percent Effect,Homo sapiens,8.37%
same,Percent Effect,[7],7.35%
same,Percent Effect,[8],12.2%
same,Percent Effect,[9],-5.84%
Clc1ccc2oc(C3CCN(Cc4cccnc4)CC3)nc2c1,Percent Effect,[1],0.753%
same,Percent Effect,[2],13.5%
same,Percent Effect,[3],5.18%
same,Percent Effect,[4],16.9%
same,Percent Effect,Trypanosoma cruzi,5.02%
same,Percent Effect,[5],-10.5%
same,Percent Effect,[6],15.5%
same,Percent Effect,Homo sapiens,32.2%
same,Percent Effect,[7],-0.529%
same,Percent Effect,[8],12.2%
same,Percent Effect,[9],-6.96%
CC(C)C(Sc1nnnn1C1CC1)C(=O)NCc1cccnc1 (stereo unspecified),Percent Effect,[1],-3.26%
same,Percent Effect,[2],5.2%
same,Percent Effect,[3],3.52%
same,Percent Effect,[4],-3.03%
same,Percent Effect,Trypanosoma cruzi,-5.24%
same,Percent Effect,[5],17.8%
same,Percent Effect,[6],13.3%
same,Percent Effect,Homo sapiens,27.7%
same,Percent Effect,[7],6.8%
same,Percent Effect,[8],19.5%
same,Percent Effect,[9],-3.93%
CC(=O)NCC1CCN(C(=O)c2csc(-c3ccc(C)cc3C)n2)CC1,Percent Effect,[1],-3.29%
same,Percent Effect,[2],13.5%
same,Percent Effect,[3],1.21%
same,Percent Effect,[4],1.58%
same,Percent Effect,Trypanosoma cruzi,1.58%
same,Percent Effect,[5],0.554%
same,Percent Effect,[6],4.49%
same,Percent Effect,Homo sapiens,35.7%
same,Percent Effect,[7],7.92%
same,Percent Effect,[8],23.2%
same,Percent Effect,[9],0.867%
COCC(NC(=O)c1ccc[nH]1)c1cccc(C(F)(F)F)c1 (stereo unspecified),Percent Effect,[1],-6.18%
same,Percent Effect,[2],2.74%
same,Percent Effect,[3],-4.37%
same,Percent Effect,[4],35.1%
same,Percent Effect,Trypanosoma cruzi,9.01%
same,Percent Effect,[5],32.3%
same,Percent Effect,[6],4.79%
same,Percent Effect,Homo sapiens,3.46%
same,Percent Effect,[7],0%
same,Percent Effect,[8],10%
same,Percent Effect,[9],-5.6%
CCC1=N[C@@]2(CC[C@@H]3CN(C(=O)Nc4ccc(F)cc4)C[C@@H]32)C(=O)N1,Percent Effect,[1],-5.91%
same,Percent Effect,[2],5.41%
same,Percent Effect,[3],-0.761%
same,Percent Effect,[4],-2.41%
same,Percent Effect,Trypanosoma cruzi,7.42%
same,Percent Effect,[5],-2.5%
same,Percent Effect,[6],13.1%
same,Percent Effect,Homo sapiens,-26.3%
same,Percent Effect,[7],7.92%
same,Percent Effect,[8],8.54%
same,Percent Effect,[9],-6.29%
COc1cc(OC)c(C2Nc3cc(Cl)ccc3C3=NCCN32)cc1OC (stereo unspecified),Percent Effect,[1],-5.59%
same,Percent Effect,[2],-8%
same,Percent Effect,[3],-2.93%
same,Percent Effect,[4],2.92%
same,Percent Effect,Trypanosoma cruzi,6.89%
same,Percent Effect,[5],-3.5%
same,Percent Effect,[6],1.32%
same,Percent Effect,Homo sapiens,-10.9%
same,Percent Effect,[7],7.45%
same,Percent Effect,[8],14.1%
same,Percent Effect,[9],-5.67%
Cn1cc(C2CCCN2C(=O)c2ccc(Br)o2)cn1 (stereo unspecified),Percent Effect,[1],-4.98%
same,Percent Effect,[2],13.2%
same,Percent Effect,[3],2.02%
same,Percent Effect,[4],-8.81%
same,Percent Effect,Trypanosoma cruzi,-3.64%
same,Percent Effect,[5],1.08%
same,Percent Effect,[6],1.27%
same,Percent Effect,Homo sapiens,16.1%
same,Percent Effect,[7],0.493%
same,Percent Effect,[8],1.24%
same,Percent Effect,[9],1.07%
Fc1cnc(N2C[C@H]3CCC[C@@]3(COc3ccccn3)C2)nc1,Percent Effect,[1],-1.64%
same,Percent Effect,[2],1.33%
same,Percent Effect,[3],6.16%
same,Percent Effect,[4],4.78%
same,Percent Effect,Trypanosoma cruzi,-3.93%
same,Percent Effect,[5],-1.94%
same,Percent Effect,[6],10.5%
same,Percent Effect,Homo sapiens,-10.5%
same,Percent Effect,[7],5.29%
same,Percent Effect,[8],2.56%
same,Percent Effect,[9],-5.06%
